Sampled rows, rich in hits. Any-hit rate of the full collection: about 1.2%.
ugtP null kill = kills S. aureus RN4220 lacking UgtP; growth inhibition, % (concentration not given with the values); AID 1259309; S. aureus RN4220 ugtP deletion, OD600 growth, 16 h; hit rate 0.54% among 330,000; in the data active = growth inhibition above about 68%;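 note: plate controls were untreated wells for no effect and antibiotic for full effect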
PriA SSB inh = K. pneumoniae PriA-SSBct interaction inhibition; hit rate 0.6% among 430,000; AID 1272365; inhibition, % at 33 µM; AlphaScreen SSBct-PriA binding, biotinylated peptide; in the data active = inhibition mostly above about 37%, no sharp cut-off; inactive = mostly below about 20%;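 note: plate controls were negative control peptide for no effect and reference peptide for full effect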
BJeLR lethal = kills HRASV12-expressing BJeLR cells. BJeLR (HRASV12) viability, CellTiter-Glo ATP luminescence, 48 h. hit rate 0.17% among 300,000. inhibition, % (no concentration beside the values); in the data active = inhibition above about 50%
Sa RN4220 lethal = S. aureus RN4220 growth inhibition; OD600, 16 h; hit rate 0.33% among 330,000; inhibition, % (test concentration not listed); in the data active = inhibition above about 85%;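 note: plate controls were untreated cells for no effect and reference antibiotic for full effect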
MazEF act = activators of E. coli MazEF toxin-antitoxin RNase; P0AE70; hit rate 0.32% among 350,000; activation, % at 20 µM; FAM/BHQ RNA-DNA oligo cleavage fluorescence, 5 h; in the data active = activation above about 50%
Target sequence (P0AE70 whole entry, looked up): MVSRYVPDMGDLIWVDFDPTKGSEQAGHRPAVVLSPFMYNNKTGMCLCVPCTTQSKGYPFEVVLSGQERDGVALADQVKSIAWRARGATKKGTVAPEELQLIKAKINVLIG
Starred values were filed as active, the others as inactive; i = inactive; · = no result shown.

SMILES | ugtP null kill | PriA SSB inh | BJeLR lethal | Sa RN4220 lethal | MazEF act
CN(C)CCCn1c2c3ccccc3ccc2c2oc(=O)c3ccccc3c21 | · | -18 | · | · | 847*
O=[N+]([O-])c1ccc(N2CCCCC2)cc1[N+](=O)[O-] | · | 73* | · | · | ·
CC(C)(C)CN1C(=O)C(=O)NC[C@H]1Cc1ccc(O)cc1 | · | -6 | -6 | · | 2
CON=CNC(=O)N1OC[C@@H]2COc3ccc4ccccc4c3[C@@H]21 | · | -12 | · | · | ·
O=[N+]([O-])c1ccc(NN=Cc2ccc[nH]2)cc1 | -16 | 55* | · | 4 | ·
O=C(CSc1ccc(Cl)cc1)Nc1nc(-c2ccc(Cl)s2)cs1 | · | 1 | · | · | ·
O=C(Sc1cccc2cccnc12)c1ccc(F)cc1 | -1 | · | · | 33 | ·
Cc1ccc(C2=NS(=O)(=O)N(C)C(C(=O)N3CCCCC3)=C2)cc1 | -3 | -15 | -6 | 5 | 8
Cc1cc(C)n2cc(CSc3nnnn3C)nc2n1 | 2 | -4 | 7 | 7 | -1
C=CC(=O)N1c2ccccc2Sc2ccc(NC(=O)OCC)cc21 | 7 | -15 | 12 | 10 | 5
CNc1ccc(/C=C(\C#N)C(=O)Nc2ccccn2)cc1[N+](=O)[O-] | 1 | -15 | -14 | 4 | 141*
Cc1ccc(Nc2cc(C)nn2-c2nc(C)cc(=O)[nH]2)cc1 | 99* | 32 | 40 | 98* | -4
O=C(c1ccc2c(c1)[nH]c(=S)n1c3ccccc3nc21)N1CCN(c2ncccn2)CC1 | -21 | -8 | 1 | -2 | 91*
CCOC(=O)/C(=C\C=C1/Sc2cc(OCC)c(OCC)cc2N1CC)C(C)=O | -6 | 13 | -10 | 1 | 272*
Nc1nc(NCCO)nc(N2CCCCCC2)c1[N+](=O)[O-] | 18 | -4 | 1 | 27 | 2
CCCN(CCC)c1ccc(C(=S)N2CCN(C(=S)Nc3ccccc3)CC2)cc1 | · | -2 | · | · | ·
CC1(C)S[C@@H]2[C@H](NC(=O)[C@H](N)c3ccccc3)C(=O)N2[C@H]1C(=O)O | · | 10 | 11 | · | 9
O=C1CC(c2ccc(O)c(O)c2)Oc2c1ccc(O)c2O (stereo unspecified) | -4 | 1 | · | 6 | 53*
O=C(NC1CC1)c1ccc(CS(=O)c2ccccc2)o1 (stereo unspecified) | -6 | -4 | -8 | 1 | 4
COc1ccc2c(c1)C(=NO)c1cc(OC)ccc1-2 | 100* | -5 | -2 | -3 | 11
COC(CNC(=O)c1ccccn1)c1ccccc1Cl (stereo unspecified) | · | 3 | · | · | ·
O=C1c2cc(Cl)ccc2-c2c(O)cc(Cl)cc21 | 100* | 0 | · | 100* | 5
CC1CC1C(=O)Nc1nc(-c2ccccn2)cs1 (stereo unspecified) | -5 | 60* | 1 | 6 | 8
COc1ccc(NC(=S)c2ccc3ccccc3n2)cc1 | · | 44* | -1 | · | 4
O=[N+]([O-])c1ccc(-c2cn3nc(-c4ccccc4)c(-c4ccccc4)nc3n2)cc1 | 3 | -4 | -2 | 4 | 164*
SMILES | ugtP null kill | PriA SSB inh | BJeLR lethal | Sa RN4220 lethal | MazEF act
CCC[C@@H](CN1CCC[C@H]1CN1C(N)=NC[C@H]1CC(C)C)N1C[C@@H](Cc2ccccc2)N(CCCC2CCCC2)C1=N | 101* | 6 | · | 100* | 8
O=[N+]([O-])c1ccc(NC2CCCC2)c2ccncc12 | -1 | -2 | -3 | 0 | 62*
CCCN=C(N)/C(C(=O)OCC)=C(\O)c1ccc(OC)cc1 | -1 | · | 0 | 5 | -1
COc1ccc(C(=O)C(C#N)=NNc2cccc([N+](=O)[O-])c2)cc1 | 87* | -1 | · | 86* | ·
O=S(=O)(c1cccc2c(S(=O)(=O)N3CCN(Cc4ccccc4)CC3)cccc12)N1CCN(Cc2ccccc2)CC1 | · | -8 | · | · | ·
CCN1/C(=C/c2ccc3ccccc3[n+]2CC)C=Cc2ccccc21 | · | 48 | 62* | · | 9
Cn1c(O)c(/C=C2\C=Nc3ccccc32)c(=O)n(C)c1=O | 6 | · | -4 | 4 | 141*
CCN1C(=Cc2ccc3ccccc3[n+]2CC)C=Cc2ccccc21 | 100* | · | · | 100* | ·
O=C(c1cc2cc([N+](=O)[O-])ccc2oc1=O)N1CCc2ccccc2C1 | · | -4 | · | · | ·
CCN1C(=O)CSC1=NS(=O)(=O)c1ccccc1 | 5 | -4 | · | 5 | ·
Nc1n[nH]c(-c2ccccn2)n1 | · | 49 | · | · | ·
CCCn1c(SC/C(O)=C(\C#N)c2nc3ccccc3[nH]2)n[nH]c1=O | 1 | -9 | 1 | 0 | -10
O=[N+]([O-])c1cccc(-c2nc3nc4ccccc4nc3n2Cc2ccco2)c1 | · | -9 | · | · | ·
CC1CC(C)CN(S(=O)(=O)c2ccc(C(=O)Nc3nnc(-c4cccs4)o3)cc2)C1 (stereo unspecified) | 100* | 4 | 23 | 100* | -6
Cc1ccc(NS(=O)(=O)c2c(C)[nH]c(=O)[nH]c2=O)c(Br)c1 | 8 | -4 | 2 | 4 | 8
Cn1c(O)c(N=Nc2ccc(F)cc2)c2ccccc21 | 13 | 0 | -5 | -2 | 337*
CCN(CC)CCN1C(=O)/C(=C\c2ccc(Cl)c([N+](=O)[O-])c2)SC1=Nc1ccc(OC)cc1 | 93* | 9 | 88* | -6 | 18
COc1cc([C@@H]2c3cc4c(cc3[C@@H](OC)[C@H]3COC(=O)[C@H]23)OCO4)cc(OC)c1O | · | -7 | 22 | · | 11
C=CCNC(=S)NNC(=O)c1ccccn1 | · | 148* | · | · | ·
O=C(Nc1nc(-c2ccccn2)cs1)C1(n2cnnn2)CCCCC1 | · | 158* | · | · | ·
Cc1cc(NC(=O)CSCC(=O)OCc2nnc(-c3ccccc3)o2)no1 | 4 | -14 | -12 | -1 | -2
CCOC(=O)Nc1ccc2c(c1)Nc1ccccc1S2 | -15 | 53* | 7 | -7 | -5
Cc1nc2ccccn2c1-c1csc(Nc2cccc(O)c2)n1 | 6 | 8 | 55* | 4 | 11
O=C(COC(=O)c1ccc(Cl)nc1)Nc1c(Cl)cccc1C(F)(F)F | 7 | -12 | -3 | 5 | -12
O=C(CNC(=O)c1ccccc1)NCCCSc1ccccc1 | 7 | -10 | · | -1 | 8
SMILES | ugtP null kill | PriA SSB inh | BJeLR lethal | Sa RN4220 lethal | MazEF act
O=C1c2ccccc2-c2onc3ccc(NCc4ccco4)c1c23 | -23 | 78* | 17 | -5 | i
O=C(NCc1cccnc1)c1cccc(S(=O)(=O)Nc2ccc(F)cc2)c1 | 3 | -4 | · | 2 | -1
C[C@H]1c2cccc(O)c2C(O)=C2C(=O)[C@]3(O)C(O)=C(C(N)=O)C(=O)[C@@H](N(C)C)[C@@H]3[C@@H](O)[C@@H]21 | · | 4 | 5 | · | 4
O=c1c2cccnc2[nH]c(=S)n1CCC1=CCCCC1 | 4 | 5 | -3 | 0 | -5
COc1cccc(C(=O)NCCNc2ccc(Nc3ccccn3)nn2)c1OC | · | 1 | · | · | ·
O=C(c1ccc2nsnc2c1)N1C2CCC1CC(S(=O)(=O)c1ccccc1)C2 (stereo unspecified) | · | 74* | · | · | ·
COCCCNC(=O)c1cc2c(=O)n3cc(C)ccc3nc2nc1NCC1CCCO1 (stereo unspecified) | · | · | 4 | · | ·
COc1ccc(OC)c(S(=O)(=O)Nc2ccccc2O)c1 | 13 | -23 | 1 | 6 | -4
